Screens from PubChem.
This is a sample that favours compounds with a hit; in the whole collection about 17% have one here.
S2 tox: Viability Counterscreen for Primary qHTS for Inhibitors of ATXN expression. S2 cells (HEK-293 line with an ATXN2-luciferase reporter) viability, CellTiter-Fluor protease fluorescence, 24 h. Potency, µM (titrated, usually from 56.7 µM), most hits filed as cytotoxic. AID 651635, 2014. 400,000 tested, 0.49% active; further: nearly all actives have a fitted effect of over 40% in size
TDP1 cell noCPT: qHTS for Inhibitors of human tyrosyl-DNA phosphodiesterase 1 (TDP1): qHTS in cells in absence of CPT; DT40 Tdp1-/- hTDP1 cells, no CPT, ATP luminescence, 48 h; Potency, µM (doses to about 46.2 µM), without a hit: at the top dose activity change, negative = growth inhibition, actives largely listed as inhibitors; 420,000 tested, 15% active; AID 686978, 2013; further: on the % scale 0 is the no-effect control and ±100 the full control effect; nearly all actives have a fitted effect of over 55% in size
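Compound effects on proliferation are scored in DT40 Tdp1-/-;hTDP1 cells in the absence of CPT. ATP levels (CellTiter-Glo luminescence) are recorded after a ≥48 hr, 37 °C incubation.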
ATXN2 expr inh: Primary qHTS for Inhibitors of ATXN expression | HEK-293 ATXN2-luciferase reporter, luminescence, 24 h | Potency, µM (doses to about 57 µM), inactives show top-dose activity change, negative = inhibition, hits mostly inhibitors | 360,000 tested, 0.72% active; further: on the % scale 0 is the no-effect control and ±100 the full control effect; nearly all actives have a fitted effect of over 55% in size
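ATXN2-luciferase reporter cells (luciferase flanked by upstream and downstream ATXN2 gene portions) were treated 24 h at 37 °C with compounds at up to 57 uM. SteadyGlo luminescence gave expression; GF-AFC fluorescence gave viability.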
HepG2 tox: qHTS for Inhibitors of TGF-b: Cytotox Counterscreen | HepG2 CAGA-GFP viability, ATP luminescence, 18 h | AID 588856, 2011 | Potency, µM (doses to about 46.1 µM), inactives show top-dose activity change, negative = cytotoxicity, usual class: cytotoxic | 410,000 tested, 0.76% active
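HepG2 CAGA-GFP cells (1000/well, DMEM with 1% FBS) received compound, then TGF-beta at 500 pg/mL final, and were incubated 18 hours at 37 degrees C. Viability was read by CellTiter-Glo luminescence. Media-only wells were set as complete cell-killing and DMSO as no toxicity.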
TGFb SMAD3 inh: qHTS for Inhibitors of TGF-b. HepG2 CAGA-GFP TGF-b/SMAD3 reporter, GFP fluorescence, 18 h; TGF-beta stimulated, 500 pg/mL final. Potency, µM (titrated, usually from 46.1 µM), inactives show at the highest dose activity, negative = inhibition, hits mostly inhibitors. 410,000 tested, 1.2% active. AID 588855, 2011; further: on the % scale 0 is the no-effect control and ±100 the full control effect; nearly all actives have a fitted effect of over 65% in size
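Inhibition of TGF-beta-driven CAGA-GFP reporter expression in HEPG2 cells is measured by cellular GFP fluorescence after 18 h stimulation with 500 pg/mL recombinant TGF-beta in 1% FBS medium at 37 degrees C.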
TDP1 cell CPT: qHTS for Inhibitors of human tyrosyl-DNA phosphodiesterase 1 (TDP1): qHTS in cells in presence of CPT; Potency, µM (top dose mostly 46.2 µM), inactives show top-dose activity change, negative = growth inhibition, hits mostly inhibitors; 420,000 tested, 12% active; chicken DT40 Tdp1-/-;hTDP1 cells + 20 nM CPT, ATP luminescence, 48 h; AID 686979, 2013; further: on the % scale 0 is the no-effect control and ±100 the full control effect; nearly all actives have a fitted effect of over 55% in size
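Cell growth measured by CellTiter-Glo luminescence after a minimum 48 h, 37 C compound exposure with 20 nM CPT in Tdp1-knockout DT40 cells stably expressing hTDP1, seeded 400/well; qHTS titration format.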
The depositor's hits bear a star; i = inactive; ? = inconclusive; . = no result given; [ ] = dose if it differs, or a comment. The call rests on the fitted dose curve; in most records, active means well fitted curve in the direction sought with a large enough effect; inconclusive means small, poorly fitted or top-dose-only effect, or another doubt; inactive means no such curve, though single readings can be large; an effect the other way counts as inactive or inconclusive. Potency means the concentration at half of the fitted maximal effect.

SMILES | S2 tox | TDP1 cell noCPT | ATXN2 expr inh | HepG2 tox | TGFb SMAD3 inh | TDP1 cell CPT
CCC1S/C(=N/N=C/c2ccco2)N(Cc2ccc(F)cc2)C1=O (stereo unspecified) | i | ? | . | 5.6% | ? | ?
Cc1ccc(C(O)c2ncc(-c3ccc(Cl)cc3)[nH]2)cc1 (stereo unspecified) | ? | ? | 15.0% | -21.5% | -0.5% | ?
Cc1c(C(=O)N(Cc2ccc(N(C)C)cc2)C2CCS(=O)(=O)C2)oc2ccccc12 (stereo unspecified) | ? | ? | -2.0% | -33.4% | 5.3% | 29.1µM*
Cn1c(=O)c2c(nc(NCc3ccc4c(c3)OCO4)n2Cc2ccccc2)n(C)c1=O | i | ? | -27.0% | -20.0% | -25.8% | ?
O=C(NCCNc1ccc([N+](=O)[O-])cc1)c1ccccc1Br | i | -25.2% | -1.7% | -15.3% | 13.1% | 1.8%
Cc1cc2c(cc1S(=O)(=O)Nc1cccc(Cl)c1C)n(C)c(=O)c(=O)n2C | i | ? | -2.0% | 1.6% | -1.8% | 5.9%
COc1ccc(C(NCC(=O)NC(C)c2ccc(Cl)cc2)c2ccccc2)cc1 (stereo unspecified) | i | 0.0% | ? | -5.2% | ? | ?
C[C@H](NC(=O)c1nc[nH]c1C(=O)NC1CCNCC1)C(=O)OC(C)(C)C | ? | 9.9% | 2.9% | 8.3% | ? | 1.5%
COc1ccc(C)cc1NC(C)C(=O)NC(=O)NC1CCCCC1 (stereo unspecified) | i | ? | -14.2% | 5.6% | -10.4% | ?
C=CCOc1ccc(CN(C)CC(=O)Nc2ccc3c(c2)CCC3)cc1 | i | ? | -31.8% | -19.0% | ? | 23.1µM*
CCc1ccc2oc(C(=O)Nc3cccc(Cl)c3C)cc(=O)c2c1 | i | -24.4% | 0.4% | 1.5% | -12.8% | ?
COc1cc(C(=O)Nc2ccc(Nc3ccccc3)cc2)cc(OC)c1OC | i | ? | -18.9% | -4.3% | 15.8% | ?
COc1ccc(OC)c(S(=O)(=O)N2CCN(c3ncccn3)CC2)c1 | i | 14.6µM* | . | -32.8% | -20.0% | ?
CCOC(=O)c1c(NC(=O)C2c3ccccc3Oc3ccccc32)sc(C(C)=O)c1C | i | ? | -4.1% | -2.6% | 11.8% | ?
O=c1c(-c2nnc(SCc3ccc(Cl)c(Cl)c3)o2)cccn1Cc1ccccc1 | i | 20.6µM* | -31.1% | -11.6% | -9.2% | ?
COc1ccccc1S(=O)(=O)N(C)C[C@H]1OCc2cnnn2CCCC(=O)N([C@@H](C)CO)C[C@H]1C | i | -5.2% | -3.7% | -10.1% | -0.7% | -0.5%
COc1cccc(-c2cc3nc(-c4ccccc4)cc(N4CCCC(O)C4)n3n2)c1 (stereo unspecified) | i | ? | . | -32.4% | 12.6µM* | ?
CCN(CC)c1ccc(NC(=O)c2cc(S(=O)(=O)N3CCc4ccccc43)cn2C)c(C)c1 | . | ? | . | -3.6% | -18.0% | -28.6%
CN1CCN(c2ccc(S(=O)(=O)N3CCCCC3)cc2N)CC1 | i | 4.6% | 9.3% | -0.1% | 10.3% | -24.0%
COc1ccc(S(=O)(=O)Nc2cccc(-c3ccc(N4CCOCC4)nn3)c2)cc1F | i | ? | 14.1% | -21.7% | -8.8% | ?
CC(C)COCc1ccc(O)c2ncccc12 | i | 0.651µM* | ? | -49.2% | 10µM* | 0.92µM*
COc1ccc(NC(=O)N(C)C[C@H]2Oc3c(NC(=O)c4ccncc4)cccc3C(=O)N([C@H](C)CO)C[C@@H]2C)cc1 | i | -0.6% | -3.4% | 7.8% | 1.1% | 0.0231µM*
Cc1cc(O)c(C=O)c2c1C(=O)Oc1c(COC(=O)/C=C/C(=O)O)c(O)c(C(=O)O)c(C)c1O2 | . | -16.4% | . | . | . | -4.6%
O=C(NCc1cccc(C(F)(F)F)c1)c1csc([C@@H]2O[C@H](CO)[C@H](O)[C@H](O)[C@H]2O)n1 | i | -6.4% | 17.6% | 17.5% | -2.9% | -5.3%
C#CCN1C(=O)C(O)(CC(=O)c2ccc(OC)c(OC)c2)c2ccccc21 (stereo unspecified) | i | ? | -26.6% | -5.8% | 1.4% | ?
SMILES | S2 tox | TDP1 cell noCPT | ATXN2 expr inh | HepG2 tox | TGFb SMAD3 inh | TDP1 cell CPT
COc1cc(NC(=O)COc2ccccc2[N+](=O)[O-])ccc1NC(=O)c1cccs1 | 12.6µM* | ? | ? | -50.0% | ? | ?
O=C(Nc1ccccc1C(=O)NCc1ccc(Cl)cc1)c1ccco1 | i | ? | 1.2% | -18.4% | -2.3% | -4.3%
COc1ccc(-c2cnc3c(NC(C)=O)cc(-c4ccc(C(=O)NC5CC5)cc4)cn23)cc1OC | ? | 23.1µM* | 0.0% | -18.9% | 32.6% | 23.1µM*
Brc1ccc(-c2csc3[n+]2CCCCC3)cc1 | i | ? | -13.8% | -0.3% | 7.7% | -3.7%
O=C(Nc1cccc(Cl)c1)N1CCN2C(=O)c3ccccc3C12c1ccccc1 (stereo unspecified) | ? | 18.4µM* | -24.4% | -18.8% | ? | ?
Cn1cc(S(=O)(=O)N2CCCC2)cc1C(=O)NCc1ccccc1Cl | i | -16.0% | 2.0% | -19.2% | 1.9% | 16.4µM*
CCOc1ccc(C2c3c(-c4ccc(C)cc4)n[nH]c3C(=O)N2c2ccc(Cl)cc2)cc1 (stereo unspecified) | . | ? | -27.7% | 12.6µM* | 4.47µM* | ?
COc1ccccc1-c1noc(-c2ccccc2C(=O)Nc2ccccc2)n1 | i | -24.9% | -0.2% | -6.7% | 5.5% | -22.5%
COc1ccc(C(=O)Nc2ccccn2)cc1S(=O)(=O)N1CCOCC1 | ? | 13.8% | 5.0% | 3.0% | -15.7% | 19.9%
N#Cc1ccc(C(=O)N2CCCCC2c2cc(C(=O)Nc3cccc(C#N)c3)no2)cc1 (stereo unspecified) | i | ? | -5.3% | -5.6% | 1.6% | ?
COc1ccc([C@H]2CC(=O)C=C(c3ccc4ccccc4c3)C2)cc1OC | i | 16.4µM* | -23.7% | -10.5% | ? | ?
C/C=C\C=C\C(=O)N1CC2(CC(c3cccc(NC(=O)CC(c4ccccc4)c4ccccc4)c3)=NO2)C[C@H]1C(N)=O (stereo partly specified) | i | 18.4µM* | -26.3% | -0.1% | ? | ?
CCOC(=O)c1c(C)[nH]c(C2=NNC(=NC3CC3)SC2)c1C | i | ? | 10.6µM* | -27.8% | -5.9% | ?
COc1ccc(/C=C2\CCC/C(=C\c3ccc(OC)c(OC)c3OC)C2=O)c(OC)c1OC | i | 16.4µM* | -24.7% | -31.7% | -21.6% | ?
COc1ccc(C2NC(c3ccc4c(c3)OCO4)=CC(c3ccccc3O)N2)cc1OC (stereo unspecified) | . | 17.8µM* | . | 0.5% | -6.5% | 12.6µM*
